Measured values: PubChem BioAssay (EPA / NIEHS)
Records with an inconclusive call do not appear. Active and inactive are the calls of the source. The calls were made as follows, unless noted: active = hit-call score of the fitted dose curve at least 0.9, where 1 is the maximum; inconclusive = response in the unintended direction; inactive = score below 0.9.

Legend:
[1] = TOX21_p53_BLA_p2_viability: Viability Assessment in the Tox21 HCT-116 p53 Agonism Beta-lactamase Assay, Phase 2 (AID 2283591);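 also: actives lower the ATP signal meaning cytotoxicity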
In short: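 HCT-116 p53-bla cells (4000/well) rested 5 h at 37C, then received compounds in DMSO (217-fold dilution) for 16 h at 37C, 5% CO2. After the CCF4 read, CellTiter-Glo was added; ATP luminescence was read after 30 min at room temperature.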

[2] = molecular target: Cellular tumor antigen p53 (Homo sapiens) (UniProt P04637); assay: TOX21_p53_BLA_p2_ratio: Tox21 HCT-116 p53 Agonism Beta-lactamase Assay, Ratio, Phase 2 (AID 2283592)
In short: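 First, HCT116 reporter cells settle for 5 h at 37C. Next, DMSO compound solutions are pinned in (217-fold dilution) and left 16 h. Finally, CCF4-AM substrate is loaded 2 h at room temperature and the 460/530 nm ratio read.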

[3] = TOX21_p53_BLA_p3_viability: Viability Assessment in the Tox21 HCT-116 p53 Agonism Beta-lactamase Assay, Phase 3 (AID 2283593);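 also: cells exposed to compound for 16 h before reading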
In short: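 HCT-116 cells (4000/well) rested 5 h at 37C, then got DMSO compounds by pin tool (217-fold dilution) for 16 h at 37C, 5% CO2. After the bla read, CellTiter-Glo was added and luminescence read at 30 min, room temperature.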

[4] = TOX21_p53_BLA_p4_viability: Viability Assessment in the Tox21 HCT-116 p53 Agonism Beta-lactamase Assay, Phase 4 (AID 2283597);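 also: hits lower the luminescence signal meaning cytotoxicity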
In short: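 4000 HCT116 cells per well; 5 h attachment; compounds from DMSO, 217-fold dilution; 16 h at 37C. Then CCF4-AM, 2 h RT, followed by CellTiter-Glo, 30 min RT, luminescence. Decrease = cytotoxicity.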

[5] = molecular target: Cellular tumor antigen p53 (Homo sapiens) (UniProt P04637); assay: TOX21_p53_BLA_p5_ratio: Tox21 HCT-116 p53 Agonism Beta-lactamase Assay, Ratio, Phase 5 (AID 2283599)
In short: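 HCT-116 cells carrying a p53-inducible beta-lactamase reporter were seeded at 4000 cells/well and dosed after 5 h with compound in DMSO (217-fold dilution). After 16 h at 37C, CCF4-AM substrate was added for 2 h, and the 460/530 nm emission ratio was scored as gain-of-signal versus DMSO.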

[6] = TOX21_p53_BLA_p5_viability: Viability Assessment in the Tox21 HCT-116 p53 Agonism Beta-lactamase Assay, Phase 5 (AID 2283600)
In short: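 Decreased CellTiter-Glo luminescence denotes lost viability. Exposure: 16 h at 37C, 5% CO2, with compounds from DMSO stocks diluted 217-fold in wells of 4000 cells.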

[7] = molecular target: Cellular tumor antigen p53 (Homo sapiens) (UniProt P04637); assay: TOX21_p53_BLA_p4_ratio: Tox21 HCT-116 p53 Agonism Beta-lactamase Assay, Ratio, Phase 4 (AID 2283601)
In short: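 HCT116 cells carrying an inducible beta-lactamase reporter were plated at 4000 cells/well, rested 5 h, then exposed to compounds in DMSO (217-fold dilution) for 16 h at 37C. CCF4-AM substrate was loaded 2 h at room temperature; 460/530 nm emission ratio scored gain-of-signal versus DMSO.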

[8] = CCTE_Harrill_HTTr_Viability_MCF7: CCTE's 6-hour Cell Viability Assessment for the High-Throughput Transcriptomics (HTTr) Platform, in MCF-7 cells cultured in DMEM + 10% fetal bovine serum, Harrill Lab (AID 2284010; active = hit-call score of the fitted dose curve at least 0.9, where 1 is the maximum; inactive = score below 0.9)
In short: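 Read-out is propidium iodide gain of signal by high-content imaging, reflecting membrane integrity loss. Measurements are taken 6 h after dosing, eight concentrations per chemical, with DMSO serving as baseline for bidirectional curve fitting.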

[9] = CCTE_Harrill_HTTr_Apoptosis_MCF7: CCTE's 6-hour Apoptosis Assessment for the High-Throughput Transcriptomics (HTTr) Platform, in MCF-7 cells cultured in DMEM + 10% fetal bovine serum, Harrill Lab (AID 2284011; active = hit-call score of the fitted dose curve at least 0.9, where 1 is the maximum; inactive = score below 0.9)
In short: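 MCF-7 cells in DMEM + 10% FBS exposed 6 h to chemicals over an eight-point dilution series. Caspase-3/7 activation imaged by high-content CellEvent Green staining; fitted bidirectionally versus DMSO.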

[10] = CCTE_Harrill_HTTr_CellCount_MCF7: CCTE's Cell Proliferation Assessment for the High-Throughput Transcriptomics (HTTr) Platform, Harrill Lab (AID 2284012);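 also: cells exposed to compound for six hours; intended direction is loss of nuclei count meaning fewer cells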
In short: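 Cell count served as viability reporter: loss of Hoechst-stained nuclei, counted by high content imaging, marks decreased growth or survival. Exposure was 6 h in MCF-7 cells across eight concentrations, with DMSO as baseline.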

[11] = molecular target: Thyroid hormone receptor alpha (Rattus norvegicus) + Thyroid hormone receptor beta (Rattus norvegicus) (UniProt P18113+P63059); assay: TOX21_TR_LUC_GH3_Antagonist_Followup: Tox21 GH3 Thyroid Hormone Receptor Antagonism Luciferase Follow-Up Assay (AID 2283942)
In short: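 In a GH3 luciferase reporter line, test chemicals spanning 92 uM to 5nM final are co-incubated 24 h with 1.0 nM T3. Activity is expressed as relative luminescence units and analysed relative to DMSO.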

THRA (gene 7067) = THRA (gene 7067) (UniProt P10827); assay: TOX21_TRA_COA_Antagonist_Followup_ratio: Tox21 Thyroid Hormone Receptor alpha Antagonism through Coactivator Recruitment Follow-Up Assay, Ratio (AID 2283953)
In short: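 GST-TRα LBD 2.5 nM, BSA 0.10%, + cpd; then FITC-SRC-2 peptide 200 nM + Tb-anti-GST Ab 2 nM. TR-FRET ratio 520/495 nm. Norm: DMSO = 0%, T3 = 100%.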

THRB (gene 7068) [12] = molecular target: THRB (gene 7068) (UniProt P10828); assay: TOX21_TRB_BLA_Antagonist_Followup_ratio: Tox21 Thyroid Hormone Receptor beta Antagonism Beta-lactamase (BLA) Follow-Up Assay, Ratio (AID 2283958)
In short: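 Cells were plated and allowed to attach for 5 h, then dosed with compounds in DMSO at 11 concentrations for 18 h at 37C. Beta-lactamase reporter activity was measured via CCF4-AM FRET as the 460:530 nm ratio.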

[13] = TOX21_TRB_BLA_Antagonist_Followup_viability: Viability Assessment in the Tox21 Thyroid Hormone Receptor beta Antagonism Beta-lactamase (BLA) Follow-Up Assay (AID 2283961)
In short: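 HEK293T cells with GAL4-human TRβ LBD and UAS-bla reporter, 3,000 cells/well in 2% charcoal-stripped FBS medium; 11-point concentrations in triplicate, 18 h at 37C. Viability from ATP by CellTiter-Glo luminescence, 30 min RT, same plates.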

THRB (gene 7068) [14] = molecular target: THRB (gene 7068) (UniProt P10828); assay: TOX21_TRB_COA_Antagonist_Followup_ratio: Tox21 Thyroid Hormone Receptor beta Antagonism through Coactivator Recruitment Follow-Up Assay, Ratio (AID 2283967)
In short: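 Coactivator (SRC-2) recruitment to purified GST-TRβ ligand-binding domain is monitored by terbium-to-fluorescein energy transfer, emission ratio 520:495 nm. DMSO wells define 0% and T3 wells 100% activity.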

[15] = molecular target: Retinoic acid receptor RXR-alpha (Homo sapiens) (UniProt P19793); assay: TOX21_TR_RXR_BLA_Antagonist_Followup_ratio: Tox21 Thyroid Hormone Receptor beta Retinoid X Receptor alpha (RXRa) Antagonism Beta-lactamase (BLA) Follow-Up Assay, Ratio (AID 2283972)
In short: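 RXRa-UAS-bla HEK293T cells, 2,500/well in phenol red-free DMEM with 2% charcoal-stripped FBS, 5 h attachment, then compounds (11 concentrations, triplicate) for 16 h at 37C; FRET-B/GCCF4-AM substrate 2 h RT; 460:530 nm ratio, loss of signal vs DMSO.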

Measured: AC50

Sequence of Cellular tumor antigen p53 (Homo sapiens) (P04637 whole entry, looked up): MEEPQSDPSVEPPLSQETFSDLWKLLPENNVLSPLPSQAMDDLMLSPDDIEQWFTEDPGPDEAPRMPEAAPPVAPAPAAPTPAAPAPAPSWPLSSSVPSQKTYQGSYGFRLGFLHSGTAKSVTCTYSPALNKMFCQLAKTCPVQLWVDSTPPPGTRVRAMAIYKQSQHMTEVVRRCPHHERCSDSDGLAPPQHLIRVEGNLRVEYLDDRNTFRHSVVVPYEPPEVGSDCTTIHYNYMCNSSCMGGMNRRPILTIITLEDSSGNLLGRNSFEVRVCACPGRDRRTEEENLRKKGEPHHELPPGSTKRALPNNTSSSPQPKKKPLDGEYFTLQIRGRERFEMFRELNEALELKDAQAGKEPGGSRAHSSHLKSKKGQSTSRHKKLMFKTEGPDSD
Sequence of THRB (gene 7068) (P10828 whole entry, looked up, the tested form may be a part): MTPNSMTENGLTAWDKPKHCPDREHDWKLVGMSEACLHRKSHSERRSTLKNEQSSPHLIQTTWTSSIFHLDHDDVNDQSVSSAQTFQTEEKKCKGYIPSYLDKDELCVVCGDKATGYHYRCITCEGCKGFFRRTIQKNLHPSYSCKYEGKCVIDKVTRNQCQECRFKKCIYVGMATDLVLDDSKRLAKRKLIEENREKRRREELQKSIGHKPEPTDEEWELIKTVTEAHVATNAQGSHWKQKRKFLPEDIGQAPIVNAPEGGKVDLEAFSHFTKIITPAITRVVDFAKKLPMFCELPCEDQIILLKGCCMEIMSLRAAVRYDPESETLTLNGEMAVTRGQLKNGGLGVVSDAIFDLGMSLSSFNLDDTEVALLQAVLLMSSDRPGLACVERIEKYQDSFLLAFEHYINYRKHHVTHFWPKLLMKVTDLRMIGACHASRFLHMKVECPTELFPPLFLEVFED
Sequence of THRA (gene 7067) (P10827 whole entry, looked up, the tested form may be a part): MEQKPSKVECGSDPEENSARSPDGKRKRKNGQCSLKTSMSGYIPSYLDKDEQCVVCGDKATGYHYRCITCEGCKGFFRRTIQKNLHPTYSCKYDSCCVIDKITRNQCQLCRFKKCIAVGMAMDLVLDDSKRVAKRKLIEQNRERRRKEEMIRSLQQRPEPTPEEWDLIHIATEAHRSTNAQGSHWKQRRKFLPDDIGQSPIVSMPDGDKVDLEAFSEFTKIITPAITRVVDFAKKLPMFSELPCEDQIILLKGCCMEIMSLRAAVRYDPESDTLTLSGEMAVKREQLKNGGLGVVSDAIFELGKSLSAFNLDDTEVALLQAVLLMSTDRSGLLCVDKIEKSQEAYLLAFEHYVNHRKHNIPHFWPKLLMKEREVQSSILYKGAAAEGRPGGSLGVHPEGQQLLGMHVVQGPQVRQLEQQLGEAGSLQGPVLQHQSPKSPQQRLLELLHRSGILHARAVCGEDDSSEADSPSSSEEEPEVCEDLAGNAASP
Sequence of Retinoic acid receptor RXR-alpha (Homo sapiens) (P19793 whole entry, looked up): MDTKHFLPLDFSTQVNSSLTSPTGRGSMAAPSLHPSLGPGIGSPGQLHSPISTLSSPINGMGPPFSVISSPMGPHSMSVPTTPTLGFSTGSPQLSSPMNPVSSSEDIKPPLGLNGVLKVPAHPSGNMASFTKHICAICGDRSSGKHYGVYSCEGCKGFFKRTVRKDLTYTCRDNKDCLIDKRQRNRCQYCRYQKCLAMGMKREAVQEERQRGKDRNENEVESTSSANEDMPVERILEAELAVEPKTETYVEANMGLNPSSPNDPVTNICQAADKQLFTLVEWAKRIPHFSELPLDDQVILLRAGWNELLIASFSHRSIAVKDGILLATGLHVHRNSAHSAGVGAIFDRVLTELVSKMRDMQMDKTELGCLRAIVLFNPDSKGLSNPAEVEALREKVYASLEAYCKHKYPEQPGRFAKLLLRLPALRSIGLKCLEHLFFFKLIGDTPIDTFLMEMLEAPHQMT

O=C1c2ccccc2Cc2ccccc21
inactive: [1] | [2] | [3] | [4] | [5] | [6] | [7]

C=Cc1ccccc1
inactive: [1] | [2] | [3] | [4] | [5] | [6] | [7]

COc1ccc(CNCC(O)COc2ccc3[nH]c(=O)ccc3c2)cc1OC (centres undefined)
inactive: [1] | [2] | [3] | [4] | [5] | [6] | [7]

CC1Cc2ccccc2N1NC(=O)c1ccc(Cl)c(S(N)(=O)=O)c1 (centres undefined)
not listed: [11] | THRA (gene 7067) | THRB (gene 7068) [12] | [13] | THRB (gene 7068) [14] | [15]
inactive: all other assays above

Cc1c(C(=O)O)cccc1[N+](=O)[O-]
inactive: [1] | [2] | [3] | [4] | [5] | [6] | [7]

Cc1cc(CC(=O)O)c(C)n1-c1ccc(Cl)cc1
inactive: [1] | [2] | [3] | [4] | [5] | [6] | [7]

O=c1[nH]c(=O)n([C@H]2C[C@H](O)[C@@H](CO)O2)cc1F
active: [3] 600 nM | [4] 1530 nM | [5] 1800 nM | [6] 595 nM | [7] 6700 nM
not listed: [8] | [9] | [10]
inactive: all other assays above

CC(=O)[C@H]1CC[C@H]2[C@@H]3C=CC4=CC(=O)CC[C@@]4(C)[C@@H]3CC[C@]12C
not listed: [8] | [9] | [10] | THRB (gene 7068) [12] | [13] | [15]
inactive: all other assays above

CCCCC(CC)COC(=O)C(C#N)=C(c1ccccc1)c1ccccc1 (centres undefined)
inactive: [1] | [2] | [3] | [4] | [5] | [6] | [7]

Cc1cc(N)c2cc(NC(=O)Nc3ccc4nc(C)cc(N)c4c3)ccc2n1
inactive: [1] | [2] | [3] | [5] | [6] | [7]
active: [4] 29700 nM

Oc1ccccc1C=NCc1ccccc1
inactive: [1] | [2] | [3] | [4] | [5] | [6] | [7]
